Where “and” joins values, the source holds several entries; their conditions need not be identical. Equal entries are not always repeated. Results filed as inconclusive are left out. Calls of active or inactive are those of the source. Unless noted, no rule for the calls is given here.

A word on the inhibition: it is the drop in the measured response relative to a control, in per cent.

Assay [1] is described as follows: rapamycin-like changes in RPL19A-GFP expression – cell-based, S. cerevisiae, multiplex flow cytometry, primary screen (AID 1862; in the data active = percent of DMSO control GFP below about 86%;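 also: lower values mimic rapamycin by blocking the RPL19A rise seen in DMSO cells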). Particulars: S. cerevisiae RPL19A-GFP strain, flow cytometry fluorescence, 3 h; at 10 µM; stronger effect = lower value. A general note: A flow cytometer gives signals particle by particle.
Assay [2] in a line: TOR pathway GLN3 branch reporter MEP2-GFP changes – S. cerevisiae, multiplex flow cytometry, primary screen (AID 1867;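 active = GFP response, as percent of the DMSO control, above the screen-wide mean plus 3 SD, about 139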;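 also: median GFP channel fluorescence of barcode-gated MEP2-GFP cells measured by flow cytometry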). As to conditions: S. cerevisiae MEP2-GFP strain, 3 h, at 10 µM, stronger effect = higher value.
A short description of assay [3]: TOR pathway RTG branch CIT2 reporter changes – S. cerevisiae, GFP fusion, multiplex flow cytometry, primary screen (AID 1870;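 active = percent response above a set limit, the screen-wide mean plus 3 SD, cut at about 130% in these data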;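 also: barcoded CIT2-GFP strain pooled with four other GFP strains with rapamycin as positive control; median GFP fluorescence per well over plate mean of DMSO wells so 100% = DMSO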). Particulars: S. cerevisiae CIT2-GFP expression, 3 h, at 10 µM, stronger effect = higher value.
Assay [4] is described as follows: TOR pathway LAP4-GFP level changes – S. cerevisiae, multiplex flow cytometry, primary screen (AID 1873;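 active = GFP signal, as percent of the solvent control, above the screen mean plus 3 SD, about 149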). Particulars: S. cerevisiae LAP4-GFP expression, 3 h, at 10 µM, stronger effect = higher value.
The nature of assay [5]: reduced mouse 2C T cell binding to pMHC/ICAM-1 vesicles – MLPCN validation set, flow cytometry, LFA-1/ICAM-1 modulator project, pilot screen (AID 2523;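 active = response below a set limit, under 55% cells CD8-positive and vesicle-bound, and CD8 cells' 90th-percentile brightness under 279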;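 as to vesicle binding response: mean PE anti-B7-1 fluorescence of CD8+ cells relative to row control; 100% = QL9-loaded vesicles with DMSO vehicle in the same plate row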). As to conditions: 2C mouse CD8+ T cells, at 7 µM, stronger effect = lower value; double positive events: measured here: CD8+/vesicle+ event percentage.
Assay [6] has as its target Integrin beta-1 (Homo sapiens) + Integrin alpha-4 (Homo sapiens) (UniProt P13612+P05556). As to the kind of experiment: alpha4beta1 integrin LIBS antibody binding reduction – U937 cells, HUTS-21 mAb, flow cytometry, validation set, VLA-4 allosteric modulator project, pilot screen (AID 2674;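 active = inhibition above 50%, about 3 SD of the validation set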;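 also: antibody binding induced by the VLA-4 ligand LDV present at three times its Kd; 0% = LDV ligand with antibody and no compound and 100% = antibody without LDV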). Particulars: HUTS-21 LIBS mAb binding, at 6.7 µM, stronger effect = higher value.
Assay [7] can be described thus: calorie-restriction mimetic ROS inhibitors, yeast – validation compound set, pilot screen (AID 2706;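 active = superoxide response below 65% of plate, a cut near 3 SD across the whole screen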;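 also: yeast exposed to compound for one week at 30 degrees C before staining; 100% = mean of all compound wells on the same plate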). Particulars: S. cerevisiae aging, superoxide DHE fluorescence; at 10 µM; stronger effect = lower value.
In assay [8] the target is Beta-adrenergic receptor kinase 1 (Homo sapiens) (UniProt P25098). As to the kind of experiment: GRK2 binders displacing RNA aptamer, biochemical, validation, human GRK2, bead flow cytometry (AID 488806;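 active = aptamer binding inhibition above 30%, about 3 SD of noise from non-fluorescent compounds; inactive = inhibition at or below 30%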). Particulars: bead-bound GRK2, FAM-aptamer displacement, at 10 µM, stronger effect = higher value.
Beta-adrenergic receptor kinase 1 (Homo sapiens), sequence (P25098 whole entry, looked up): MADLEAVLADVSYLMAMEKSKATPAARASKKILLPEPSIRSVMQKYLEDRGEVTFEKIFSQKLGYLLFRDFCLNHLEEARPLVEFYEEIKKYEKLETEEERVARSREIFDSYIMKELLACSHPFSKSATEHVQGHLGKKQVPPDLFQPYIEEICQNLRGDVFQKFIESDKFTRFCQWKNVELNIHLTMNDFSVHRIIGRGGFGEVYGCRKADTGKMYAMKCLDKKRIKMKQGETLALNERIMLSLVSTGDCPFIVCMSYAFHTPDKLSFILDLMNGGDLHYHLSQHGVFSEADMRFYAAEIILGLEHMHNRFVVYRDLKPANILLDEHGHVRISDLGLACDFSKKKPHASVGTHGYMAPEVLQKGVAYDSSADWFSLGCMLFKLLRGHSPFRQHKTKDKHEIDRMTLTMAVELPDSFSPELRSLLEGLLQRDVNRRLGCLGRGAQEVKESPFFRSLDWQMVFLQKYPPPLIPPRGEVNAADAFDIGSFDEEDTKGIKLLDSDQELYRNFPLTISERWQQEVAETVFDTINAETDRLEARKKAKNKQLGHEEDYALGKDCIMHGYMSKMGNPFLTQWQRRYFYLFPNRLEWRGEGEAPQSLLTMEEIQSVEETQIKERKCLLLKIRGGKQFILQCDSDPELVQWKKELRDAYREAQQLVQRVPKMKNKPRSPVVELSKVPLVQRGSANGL
Assay [9] has as its target AP-2 complex subunit beta (Homo sapiens) (UniProt P63010). As to the kind of experiment: beta-arrestin/AP2 interaction blockers – biochemical, validation set, GST-AP2 beads, flow cytometry, pilot screen (AID 504541;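 active = inhibition above 54%, about 3 SD of non-fluorescent compounds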;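 also: AP2 carries R879A mutation and is captured from E. coli lysate; bead-bound FITC arrestin peptide fluorescence measuring arrestin peptide binding to AP2; 0% = DMSO wells and 100% = excess unlabeled arrestin peptide control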). As to conditions: FITC arrestin peptide, at 10 µM, stronger effect = higher value.
Assay [10] is described as follows: cytosolic pH regulators acting via V-ATPase – S. cerevisiae, pHLuorin, HTS validation (AID 504600; in the data active = response above about 15%;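 also: plate controls were DMSO for no effect and reference compound for full effect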). Particulars: V-ATPase proton transport, at 10 µM, stronger effect = higher value.
The test system of assay [11] is anti-desmoglein-3 scFv antibody binding to human DSG3. As to the kind of experiment: blockers of pathogenic pemphigus antibody–desmoglein-3 binding – biochemical, validation compound set, bead-based, flow cytometry, pilot screen (AID 588368;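 active = binding below the plate cutoff, the plate median minus 3 SD, with a reading above zero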;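 also: signal is the median channel fluorescence of bead-bound GFP antibody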). Particulars: Protein G beads, DSG3-Fc, scFv-GFP binding, at 10 µM, stronger effect = lower value.
Assay [12] relates to Botulinum neurotoxin type F light chain protease (Clostridium botulinum). Put plainly: Clostridium botulinum type F light chain protease inhibitors, microsphere substrate cleavage, validation (AID 588459). Particulars: multiplex microsphere protease substrate cleavage assay, flow cytometry; at 10 µM; stronger effect = higher value.
The target in assay [13] is Botulinum neurotoxin type A (Clostridium botulinum) (UniProt P0DPI0). Put plainly: BoNT/A light chain protease inhibitors, biochemical, multiplex microsphere flow cytometry, validation set (AID 588460). As to conditions: at 10 µM, stronger effect = higher value.
Botulinum neurotoxin type A (Clostridium botulinum), sequence (P0DPI0 whole entry, looked up): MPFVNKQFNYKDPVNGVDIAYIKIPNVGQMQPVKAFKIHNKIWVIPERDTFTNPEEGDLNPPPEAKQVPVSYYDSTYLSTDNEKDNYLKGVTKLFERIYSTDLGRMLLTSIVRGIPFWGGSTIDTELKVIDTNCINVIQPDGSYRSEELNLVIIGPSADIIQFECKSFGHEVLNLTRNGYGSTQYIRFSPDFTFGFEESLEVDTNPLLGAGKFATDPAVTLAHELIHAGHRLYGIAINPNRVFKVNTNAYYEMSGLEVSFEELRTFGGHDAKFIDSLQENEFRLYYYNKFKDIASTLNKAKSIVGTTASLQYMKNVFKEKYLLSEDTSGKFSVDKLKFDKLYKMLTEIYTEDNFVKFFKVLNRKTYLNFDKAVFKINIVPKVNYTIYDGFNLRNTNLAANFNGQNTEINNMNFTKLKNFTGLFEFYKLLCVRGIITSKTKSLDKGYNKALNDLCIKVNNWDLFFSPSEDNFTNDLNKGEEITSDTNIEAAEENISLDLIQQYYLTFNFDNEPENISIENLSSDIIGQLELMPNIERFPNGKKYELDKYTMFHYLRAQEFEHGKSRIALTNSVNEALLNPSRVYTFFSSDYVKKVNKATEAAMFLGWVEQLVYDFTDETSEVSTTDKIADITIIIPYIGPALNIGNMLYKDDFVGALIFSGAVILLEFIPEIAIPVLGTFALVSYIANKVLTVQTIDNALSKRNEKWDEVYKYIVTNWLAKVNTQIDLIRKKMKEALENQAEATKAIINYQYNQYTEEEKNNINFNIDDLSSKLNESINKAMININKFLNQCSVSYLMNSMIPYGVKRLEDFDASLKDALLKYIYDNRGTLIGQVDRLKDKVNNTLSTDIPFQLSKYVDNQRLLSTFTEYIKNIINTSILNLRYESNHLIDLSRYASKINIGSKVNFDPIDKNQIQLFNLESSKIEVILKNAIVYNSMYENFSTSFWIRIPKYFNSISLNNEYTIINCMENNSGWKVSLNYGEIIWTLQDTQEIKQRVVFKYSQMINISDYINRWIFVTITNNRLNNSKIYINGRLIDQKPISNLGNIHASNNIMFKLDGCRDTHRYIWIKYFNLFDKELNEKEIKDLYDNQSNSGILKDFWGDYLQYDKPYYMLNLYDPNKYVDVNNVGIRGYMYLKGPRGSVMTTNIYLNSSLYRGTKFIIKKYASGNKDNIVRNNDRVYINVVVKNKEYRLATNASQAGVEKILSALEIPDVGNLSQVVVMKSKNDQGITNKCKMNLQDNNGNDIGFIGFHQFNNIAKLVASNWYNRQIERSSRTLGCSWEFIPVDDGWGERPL
Assay [14] deals with Lethal factor (Bacillus anthracis) (UniProt P15917). Put plainly: Bacillus anthracis lethal factor inhibition, microsphere flow cytometry protease assay, validation at 10 µM (AID 588461). Particulars: multiplex microsphere protease cleavage assay, stronger effect = higher value.
Lethal factor (Bacillus anthracis), sequence (P15917 whole entry, looked up): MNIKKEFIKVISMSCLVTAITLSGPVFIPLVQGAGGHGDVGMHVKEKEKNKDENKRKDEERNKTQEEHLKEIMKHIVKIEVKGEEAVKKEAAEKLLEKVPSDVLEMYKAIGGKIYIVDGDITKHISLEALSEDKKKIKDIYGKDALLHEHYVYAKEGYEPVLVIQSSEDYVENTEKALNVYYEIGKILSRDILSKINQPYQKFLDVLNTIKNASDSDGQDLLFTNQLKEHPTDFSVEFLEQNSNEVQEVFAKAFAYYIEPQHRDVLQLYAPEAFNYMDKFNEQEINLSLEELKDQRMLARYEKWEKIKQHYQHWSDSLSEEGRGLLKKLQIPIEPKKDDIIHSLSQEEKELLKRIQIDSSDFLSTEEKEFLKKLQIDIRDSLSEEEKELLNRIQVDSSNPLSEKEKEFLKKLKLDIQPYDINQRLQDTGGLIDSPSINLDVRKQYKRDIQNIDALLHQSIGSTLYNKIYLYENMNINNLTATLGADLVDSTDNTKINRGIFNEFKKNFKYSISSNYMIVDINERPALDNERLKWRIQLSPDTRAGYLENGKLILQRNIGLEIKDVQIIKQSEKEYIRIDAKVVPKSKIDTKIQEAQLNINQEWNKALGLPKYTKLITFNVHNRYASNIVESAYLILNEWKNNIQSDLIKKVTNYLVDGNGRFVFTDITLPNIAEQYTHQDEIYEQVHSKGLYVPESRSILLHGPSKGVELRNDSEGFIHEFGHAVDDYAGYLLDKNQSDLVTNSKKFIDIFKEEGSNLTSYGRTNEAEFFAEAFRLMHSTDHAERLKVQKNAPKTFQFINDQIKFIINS
Assay [15] is described as follows: Nile Red efflux blockade in pump-expressing yeast – validation compound set, multiplex, phenotypic, pilot screen (AID 588506;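 active = efflux inhibition above 0.42, the validation set average plus 4 SD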;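 also: Nile Red retained in cells so higher fluorescence means more efflux inhibition; 0 = negative control wells and 1 = enniatin B 25 µM full block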). As to conditions: S. cerevisiae pump-expressing triplex, Nile Red efflux flow cytometry; at 10 µM; stronger effect = higher value.
The target of assay [16] is ATP-binding cassette sub-family B member 6 (Homo sapiens) (UniProt Q9NP58). Put plainly: blockers of ABCB6-driven porphyrin uptake – K562-ABCB6 cells, flow cytometry, validation set, pilot screen (AID 588550;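 active = inhibition above the screen-wide mean plus 3 SD, about 51%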;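 also: 0% = DMSO wells and 100% = benzethonium chloride 70 µM positive control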). Particulars: K562-ABCB6 porphyrin accumulation, 1 h, at 10 µM, stronger effect = higher value.
A short description of assay [17]: AML differentiation inducers, ER-HoxA9 marrow cells – cell-based, GFP/MAC1 double positive, flow cytometry, validation set, primary screen (AID 588685;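 active = differentiation response of at least 50%, scaled between solvent and reference control, from cells with both markers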;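 also: compound exposure lasts four days before antibody staining and flow analysis; 0% = DMSO wells and 100% = 5 µM fulvestrant positive control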). Particulars: stronger effect = higher value.
Assay [18] can be described thus: hit retest on RPL19A-GFP reporter strain – cell-based, S. cerevisiae, flow cytometry, cherry picks, mother/daughter gates, confirmation (AID 2270;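 active = GFP response below 50% of the DMSO control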). As to conditions: 3 h, at 10 µM, stronger effect = lower value, 100 = same GFP as DMSO wells.
Assay [19] can be described thus: yeast TOR pathway reporter LAP4-GFP change – cell-based, cherry picks, flow cytometry, mother/daughter gates, confirmation (AID 2271;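 active = GFP response above 150% of the DMSO control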;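 also: ratio of sample to DMSO plate mean so 100% equals DMSO level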). Particulars: S. cerevisiae LAP4-GFP strain, 3 h, at 10 µM, stronger effect = higher value.
A short description of assay [20]: TOR pathway CIT2 reporter hit retest – S. cerevisiae, GFP fusion, cherry picks, mother/daughter gates, confirmation (AID 2274;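 active = GFP response above 150% of the DMSO level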). As to conditions: S. cerevisiae CIT2-GFP strain, flow cytometry, 3 h, at 10 µM, stronger effect = higher value.
Setting [21] is: measured here: daughter cell gate.
Where [22] appears, read: measured here: mother cell gate.
Where [23] appears, read: measured here: daughter cell gate response.
Setting [24] is: measured here: mother cell gate response.

Integrin beta-1 (Homo sapiens) + Integrin alpha-4 (Homo sapiens), sequence (P05556 whole entry, looked up): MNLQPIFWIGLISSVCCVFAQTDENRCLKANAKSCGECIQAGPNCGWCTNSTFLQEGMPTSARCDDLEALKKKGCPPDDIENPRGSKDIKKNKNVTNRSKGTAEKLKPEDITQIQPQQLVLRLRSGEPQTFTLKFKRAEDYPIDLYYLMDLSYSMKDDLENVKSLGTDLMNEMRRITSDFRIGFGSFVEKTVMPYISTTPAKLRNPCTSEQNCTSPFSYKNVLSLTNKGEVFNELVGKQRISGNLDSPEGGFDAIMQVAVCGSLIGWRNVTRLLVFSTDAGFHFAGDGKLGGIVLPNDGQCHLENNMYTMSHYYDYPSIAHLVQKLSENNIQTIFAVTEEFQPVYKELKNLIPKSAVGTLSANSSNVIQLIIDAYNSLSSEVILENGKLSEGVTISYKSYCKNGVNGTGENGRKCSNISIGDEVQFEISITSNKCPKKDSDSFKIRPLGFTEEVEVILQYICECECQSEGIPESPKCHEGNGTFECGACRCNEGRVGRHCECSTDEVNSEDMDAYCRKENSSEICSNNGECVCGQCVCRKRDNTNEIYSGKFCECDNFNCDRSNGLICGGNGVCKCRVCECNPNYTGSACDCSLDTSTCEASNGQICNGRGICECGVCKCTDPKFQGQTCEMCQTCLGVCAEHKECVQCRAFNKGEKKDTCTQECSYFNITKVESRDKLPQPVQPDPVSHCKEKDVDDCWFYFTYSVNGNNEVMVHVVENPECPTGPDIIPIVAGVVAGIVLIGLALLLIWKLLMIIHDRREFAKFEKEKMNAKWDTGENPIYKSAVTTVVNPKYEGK
Integrin beta-1 (Homo sapiens) + Integrin alpha-4 (Homo sapiens), sequence (P13612 whole entry, looked up): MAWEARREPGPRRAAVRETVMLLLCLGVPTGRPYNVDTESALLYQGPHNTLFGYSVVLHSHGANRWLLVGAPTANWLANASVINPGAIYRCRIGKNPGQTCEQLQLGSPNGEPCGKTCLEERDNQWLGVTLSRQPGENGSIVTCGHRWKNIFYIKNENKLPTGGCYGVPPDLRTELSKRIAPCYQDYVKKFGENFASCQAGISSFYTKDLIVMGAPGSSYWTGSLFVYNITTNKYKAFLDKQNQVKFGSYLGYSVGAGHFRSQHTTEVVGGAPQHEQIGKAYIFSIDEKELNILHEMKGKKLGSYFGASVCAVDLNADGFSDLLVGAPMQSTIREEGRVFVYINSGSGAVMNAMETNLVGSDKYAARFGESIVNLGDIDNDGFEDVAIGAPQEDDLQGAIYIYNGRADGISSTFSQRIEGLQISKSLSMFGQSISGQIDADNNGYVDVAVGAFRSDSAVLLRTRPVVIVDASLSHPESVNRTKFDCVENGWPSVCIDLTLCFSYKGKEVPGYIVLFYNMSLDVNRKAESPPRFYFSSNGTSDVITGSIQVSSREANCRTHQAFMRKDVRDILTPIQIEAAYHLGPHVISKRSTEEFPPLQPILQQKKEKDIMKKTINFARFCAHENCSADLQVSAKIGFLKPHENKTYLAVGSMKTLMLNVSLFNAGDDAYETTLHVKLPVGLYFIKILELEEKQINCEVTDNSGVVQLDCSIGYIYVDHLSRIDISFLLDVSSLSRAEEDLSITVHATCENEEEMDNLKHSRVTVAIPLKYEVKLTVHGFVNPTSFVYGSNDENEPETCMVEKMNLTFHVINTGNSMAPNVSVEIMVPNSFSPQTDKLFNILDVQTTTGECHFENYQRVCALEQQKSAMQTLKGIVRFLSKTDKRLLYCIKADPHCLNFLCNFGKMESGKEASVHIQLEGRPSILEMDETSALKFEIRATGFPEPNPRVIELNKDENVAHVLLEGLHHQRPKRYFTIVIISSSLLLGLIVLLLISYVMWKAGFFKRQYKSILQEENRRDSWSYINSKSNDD

On to `CC(=O)[C@H]1CC[C@H]2[C@@H]3CC[C@H]4C[C@H](O)CC[C@]4(C)[C@H]3C(=O)C[C@]12C`, for which the percent of DMSO control GFP in assay [1] was 100% (inactive). The GFP response vs DMSO in assay [2] is 97.9% (inactive); in assay [4] it was 106% (inactive). In addition, the percent response of DMSO control in assay [3] is 92% (inactive). In [5], this compound yielded a double positive events of 60.9%. The vesicle binding response in assay [5] was 146% (inactive). In addition, the inhibition was 6.29% (inactive) in assay [6]; 42.5% (inactive) in [9]; 0.8% (inactive) in [12]; 2.5% (inactive) in assay [13]; -1.9% (inactive) in assay [14]; 5% (inactive) in assay [16]. For the same compound, the superoxide response (% of plate) in assay [7] was 110% (inactive). In addition, the aptamer binding inhibition in assay [8] was 3% (inactive). Also, in assay [10], the response was -11.1% (inactive). For the same compound, the binding (% of control) in assay [11] is 99.5% (inactive). The efflux inhibition (fraction of control) in assay [15] is 0.14 (inactive). The differentiation response in [17] is 46.6% (inactive).
As for `C[N+]1(C)CCN(c2ccccc2)CC1`, the percent of DMSO control GFP in [1] was 103% (inactive). Also, the GFP response vs DMSO in [2] was 94.8% (inactive); in [4], 87.3% (inactive). Further, in assay [3], the percent response of DMSO control is 107% (inactive). In assay [5], this compound gave a double positive events of 53.4%. Further, in assay [5], the vesicle binding response was 172% (inactive). Further, the inhibition in assay [6] was -1.17% (inactive); in [9] it was -8.27% (inactive); in assay [12] it was -7.6% (inactive); in [13] it was -1% (inactive); in assay [14], -6.3% (inactive); in [16], 12% (inactive). Besides, the superoxide response (% of plate) in [7] was 93.3% (inactive). In assay [8], the aptamer binding inhibition is 0% (inactive). Further, the response in assay [10] is 1.95% (inactive). Moreover, in assay [11], the binding (% of control) is 100% (inactive). Further, the efflux inhibition (fraction of control) in assay [15] is -0.2 (inactive). The differentiation response in assay [17] was -14.7% (inactive).
With `C[N+]1(C)[C@@H]2CC(OC(=O)[C@H](CO)c3ccccc3)C[C@H]1[C@@H]1O[C@@H]12` (stereo not given in full), the percent of DMSO control GFP in assay [1] was 97.8% (inactive) and 102% (inactive). The GFP response vs DMSO is 104% (inactive) and 114% (inactive) in [2]; 94.8% (inactive) and 112% (inactive) in assay [4]. Also, the percent response of DMSO control in assay [3] was 99.7% (inactive) and 92% (inactive). In addition, the double positive events in assay [5] was 62.3% and 61.3%. Moreover, the vesicle binding response in assay [5] is 109% (inactive) and 5740% (inactive). In addition, the inhibition in assay [6] was 12.3% (inactive) and -9.98% (inactive); in assay [9] it was 5.6% (inactive) and -2.35% (inactive); in assay [12] it was -3.5% (inactive) and 1.5% (inactive); in assay [13], -1.8% (inactive) and 0.7% (inactive); in assay [14] it was -5.6% (inactive) and 13.1% (inactive); in assay [16], -8% (inactive) and 5% (inactive). Moreover, the superoxide response (% of plate) in assay [7] was 103% (inactive) and 114% (inactive). Besides, the aptamer binding inhibition in assay [8] was -1% (inactive) and 1% (inactive). For the same compound, the response in [10] was 3.4% (inactive) and -1.88% (inactive). The binding (% of control) in [11] was 99.6% (inactive) and 101% (inactive). Further, the differentiation response in assay [17] is -6.03% (inactive) and -15.2% (inactive).
As to `CN1C(=O)NC(=O)/C(=C\C=C\c2ccccc2[N+](=O)[O-])C1=O`, the GFP response vs DMSO in assay [18] was 102% (inactive); in [18] (setting [21]), 90.4%; in [18] (setting [22]), 93.5%. Further, the GFP response relative to DMSO in assay [19] was 107% (inactive); in assay [19] (setting [23]) it was 103%; in assay [19] (setting [24]), 112%. Also, the values for the GFP response, % of DMSO in assay [20], in assay [20] (setting [21]) and in assay [20] (setting [22]) were 84.7% (inactive), 96.8% and 70.8%, respectively.
Consider `C#CCOc1cc(C2C3=C(COC3=O)Nc3cc4c(cc32)OCO4)ccc1OC` (stereo not given), for which the values for the GFP response vs DMSO in [18], in [18] (setting [21]) and in assay [18] (setting [22]) were 102% (inactive), 100% and 103%, respectively. The results for the GFP response relative to DMSO in [19], in assay [19] (setting [23]) and in assay [19] (setting [24]) were 113% (inactive), 106% and 114%, respectively. For the same compound, the values for the GFP response, % of DMSO in assay [20], in assay [20] (setting [21]) and in assay [20] (setting [22]) were 107% (inactive), 103% and 107%, respectively.
As for `CCN(CC)c1ccc(/C=C/[N+](=O)[O-])cc1`, the GFP response vs DMSO in [18] was 99.5% (inactive); in assay [18] (setting [21]), 101%; in assay [18] (setting [22]), 100%. For the same compound, the GFP response relative to DMSO was 130% (inactive) in assay [19], 131% in [19] (setting [23]) and 132% in [19] (setting [24]). In addition, the GFP response, % of DMSO was 104% (inactive) in assay [20], 106% in [20] (setting [21]) and 100% in assay [20] (setting [22]).
